Structures are written as SMILES. Records with an inconclusive call do not appear. A call without a number means that no potency is given here. A number with no mark means an inactive call. Calls of active or inactive are those of the source. Calls follow the shape of the dose curve; as a rule, active = well fitted activation curve with a large enough effect in the repeat runs; inconclusive = weak or mixed curves; inactive = flat fitted curve, though single readings scatter.

This test in a line: A CellTox Green Cytotoxicity Assay to monitor cytotoxicity in HEK293 cells - 8 hour (AID 1224884). Also: nearly all actives have a fitted effect of over 35% in size. To be noted: CellTox Green fluorescence; series mostly up to 76.8 µM. The source says:
National Center for Advancing Translational Sciences [NCATS]
NIH Chemical Genomics Center [NCGC]
U.S. Environmental Protection Agency [EPA]
National Institutes of Environmental Health Sciences [NIEHS]
National Toxicology Program [NTP]
Cell-based models are critical for drug discovery. Determining the natural cytotoxic effects resulting from test compounds is an essential research activity. A CellTox Green Cytotoxicity Assay to monitor cytotoxicity in real time of continues cell culture during 40 hours of the compound treatment was used to screen Tox21 10K library compounds in Hek293 cells. CellTox Green Cytotoxicity Assay is a nonlytic, homogeneous, biofluorescent method to measure cytotoxicity in cell culture after experimental manipulation. The assay system uses a proprietary asymmetric cyanine dye that is excluded from viable cells but preferentially stains the dead cell's DNA. […] Viable cells produce no appreciable increases in fluorescence. Therefore, the fluorescence signal produced by the binding interaction with dead cell DNA is proportional to cytotoxicity.
The mixture of Hek293 cell suspension and reagents were dispensed at 600cells/6 ul/well in 1536-well tissue culture treated black solid bottom plates using a Multidrop dispenser. After the assay plates were incubated at a 37 C/5% CO2 incubator for 5 hours, 23 nL of compounds dissolved in DMSO, positive and negative controls was transferred to the assay plate by a pintool work station. The plates were incubated at 37 C for 40 hours. The fluorescence intensity were measured at 0h, 8h, 16h, 24h, 32h and 40h time points using ViewLux plate reader during compound treatment.
As to `CC(=O)/C=C/C1C(C)=CCC(C)C1(C)C` (stereo not given), the Potency result is “inactive”.
As to `C=COCCOCCOCCOC=C`, the Potency entry was “inactive”.
`CCCCCCCC/C=C\CCCCCCCC(=O)OCCCC`: the cytotoxicity increase was -25.9% [at 15.8 µM].
The same measure, in the same setting: then `COC(=O)C1CC(=O)C(C(=O)OC)CC1=O` (stereo not given), with 10.4% [at 6.97 µM].
Turning to `CN(CCOc1ccc(NS(C)(=O)=O)cc1)CCc1ccc(NS(C)(=O)=O)cc1`, the Potency entry is “inactive”.
With `NCCN1CCOCC1`, the Potency result was “inactive”.
As for `Cc1c(I)c(=O)n(-c2ccccc2)n1C`, the Potency result is “inactive”.
On to `O=C(O)Cc1cn(-c2ccccc2)nc1-c1ccc(Cl)cc1`, for which the Potency entry is “inactive”.
On to `CC(C)(C)c1n[nH]c(=S)n(N)c1=O`, for which the Potency result is “inactive”.
Still for that read-out and setting: then `COc1cc2c(cc1OC)C(=O)CC2`, with “inactive”; and `CC/C=C\CC1=C(C)CCC1=O`, with “inactive”; and `CCC(C)(CCC(C)C)C(=O)O` (stereo not given), with “inactive”.
As for `C=CCCCCCCCCCCCC`, the Potency entry is “inactive”.
As for `CC(=O)Nc1ccc(S(=O)(=O)Cl)cc1`, the Potency result is “inactive”.
Turning to `COC(=O)CCCCCCCC(=O)OC`, the Potency result was “inactive”.
On to `Nc1ccc(S(=O)(=O)Nc2ccc(Cl)nn2)cc1`, for which the Potency result was “inactive”.
The same measure, in the same setting: the result for `Nc1ccc2cc(S(=O)(=O)O)cc(O)c2c1` reads “inactive”; that for `CCOC(=O)/C=C/c1ccccc1`, “inactive”; that for `CCCCCCCCSCC`, “inactive”.
`CCCCCCCCCC(C)=O`: the Potency entry is “inactive”.
On to `CCc1ccc(C=O)cc1`, for which the Potency result was “inactive”.
In the case of `CCCC(=O)C(C)=O`, the Potency result was “inactive”.
For the compound `CC(C)CC(C)CC(C)CC(C)COC(=O)c1ccccc1C(=O)OCC(C)CC(C)CC(C)CC(C)C` (stereo not given), the Potency result is “inactive”.
Same read-out and setting: then `CCN1CCc2nc(N)oc2CC1`, with “inactive”.
Turning to `COP(=O)(OC)OC(c1ccc(Cl)cc1)P(=O)(OC)OC` (stereo not given), the Potency entry was “inactive”.
`O=Cc1ccc(Cl)c(Cl)c1`: the Potency result was “inactive”.
For the compound `O=C(NCCN1CCOCC1)c1ccc(Cl)cc1`, the Potency result was “inactive”.
The same measure, in the same setting: then `O=S(=O)(O)c1cc(O)c2ccc(Nc3ccccc3)cc2c1`, with “inactive”.
Take `Cc1cc(C(C)(C)C)c(O)c(C)c1CC1=NCCN1`: the Potency entry is “inactive”.
As for `CC(=C(CCOC(=O)C(C)C)SSC(CCOC(=O)C(C)C)=C(C)N(C=O)Cc1cnc(C)nc1N)N(C=O)Cc1cnc(C)nc1N`, the Potency result is “inactive”.
As to `O=C(O)Cc1ccc(Cl)cc1Cl`, the Potency result is “inactive”.
On to `CC(C)(C)c1nnc(NS(=O)(=O)c2ccc(N)cc2)s1`, for which the Potency result was “inactive”.
Take `COc1ccc2nc(SCc3ncc(C)c(OC)c3C)[nH]c2c1`: the Potency entry is “inactive”.
Take `CCCC/C=C\CCCCCCCCCC=O`: the Potency entry was “inactive”.
With `c1ccc2c(c1)ccc1c3ccccc3ccc21`, the Potency entry is “inactive”.
As to `O=C(NCCc1c[nH]c2ccccc12)c1cccnc1`, the Potency result was “inactive”.
For `CCOC(=O)c1ccc(OC(=O)CCCCCN=C(N)N)cc1`, the Potency entry is “inactive”.
For the compound `CC(C)=CCOC(=O)c1ccccc1`, the Potency entry was “inactive”.
Take `COc1ccc(C2CNC(=O)C2)cc1OC1CCCC1` (stereo not given): the Potency result is “inactive”.
Regarding `OCCCCC(O)CO` (stereo not given), the Potency result is “inactive”.

The values above are taken from PubChem BioAssay (Tox21).
